Experimental data from the OligoGym collection.

Molecular target: DSPP
Test: pooled miR-30 sensor sort-seq; sequence = guide strand
Conditions: shRNA
Further: reference of the scale not given here.

| Sequence | sensor-assay potency score (higher = more potent) |
| --- | --- |
| TTGCTATCACTGCTGTTGCTGC | -0.741 |
| TTTGCTTTCTCTATGGTTGAGC | 0.0105 |
| TTTCTCTTGCTGTTGATCTGAG | -0.329 |
| TTCTCTATGGTTGAGCTTCTGG | -0.413 |
| TTGTCTGTACTGTTATTGCTTC | -0.739 |
| TTACTGTCACTATCACTGCTGT | -0.164 |
| TTTCTGAATTAGCATCATCATT | -1.5 |

Molecular target: DTNBP1
Test: as above
Conditions: shRNA

| Sequence | sensor-assay potency score (higher = more potent) |
| --- | --- |
| TCTAGTTCAGCTTTGAAGGTTT | 0.0978 |
| TCATCGGACTGAACAACGGGGG | -0.232 |
| TAAGTCTTCCAGATGCAGCAGG | -0.317 |
| TAAAACAACCTGGCTTTCCAGG | -0.923 |
| TCACTTAAAGTCTTCAGCCCGG | -0.801 |
| ATTTTTCTTGTAATTCTCCAGT | -0.545 |
| TGACTTGTCACTTAAAGTCTTC | -0.418 |
| TATTTTTCTTGTAATTCTCCAG | -0.412 |
| TTTTCTTGTAATTCTCCAGTTG | -0.365 |
| TTTCTTGTAATTCTCCAGTTGC | -0.554 |
| TTCCTCAAAAAACTTCTGCCGC | -0.552 |
| TTTGCTTCTCTTGACTTGTCAC | 0.23 |

Molecular target: DTX1
Test: as above
Conditions: shRNA

| Sequence | sensor-assay potency score (higher = more potent) |
| --- | --- |
| TTTTGAAAAGAGCAATCGCTGG | -0.945 |
| TTTGAAAAGAGCAATCGCTGGC | 0.224 |
| TAGAACTGCTCAGTCATCTGGG | 0.451 |
| TGTCTAGGTAGCTAGCGTCCGG | -0.967 |
| TTGACCAGCAGGCACTGCTGGC | -1.17 |
| TTCATCTGCGACATGCTGTTGA | 0.174 |
| TATTTCTCCACCCACAGTGGGA | -0.561 |
| TTGTTGGGTAGATAGCAGTGGC | -0.92 |
| TGTCTCTTCTCTTCCAGCCTGG | 0.154 |
| TTTGTAGAACTGCTCAGTCATC | -1.13 |
| TTGAAGTAGATGAGGTAGCAGA | -0.853 |
| TTCACCTTCTGCATGTATCTTC | 0.43 |
| TTGGTCTTGCGGCACACCCCGG | -0.985 |
| TTCTTTTGTAGAACTGCTCAGT | -0.299 |
| TTGCGGTGAACTTCTTCCCGGG | -0.0133 |
| TTTAAGGTGCTTCTTCTTGGTC | -0.486 |
| TATCTTCGAACCACATCCTCGG | 0.116 |
| TCTTCGAACCACATCCTCGGGA | -0.159 |
| TTGGATCCAAACTCGGTCTTGT | 0.0701 |
| TGTATCTTCGAACCACATCCTC | -0.0113 |
| TAGATGAGGTAGCAGAAGCCTA | -1.12 |
